Usually AC50 stands for the midpoint of the concentration-response curve, whichever way the signal moves.

Activity calls are given as the source filed them. How the source made its calls: active means hit-call score of the fitted dose curve at least 0.9, where 1 is the maximum; inactive means score below 0.9.

The nature of this test: APR_HepG2_MicrotubuleCSK_72hr: Apredica 72-hour HepG2 Assay for Microtubule CSK Stabilty (AID 2282919). The settings on record: HepG2 microtubule cytoskeleton, high-content imaging, actives raise or lower the signal. The procedure:
APR_HepG2_72hr is a cell-based, multiplexed-readout assay that uses HepG2, a human liver cell line, with measurements taken at 72 hours after chemical dosing in a 384-well plate.APR_HepG2_MicrotubuleCSK_72hr is one of 10 assay component(s) measured or calculated from the APR_HepG2_72hr assay. It is designed to make measurements of protein conformation, a form of conformation reporter, as detected with fluorescence intensity signals by HCS Fluorescent Imaging technology.Data from the assay component APR_HepG2_MicrotubuleCSK_72hr was analyzed into 1 assay endpoint. This assay endpoint, APR_HepG2_MicrotubuleCSK_72hr, was analyzed with bidirectional fitting relative to DMSO as the negative control and baseline of activity. Using a type of conformation reporter, measures of protein for gain or loss-of-signal activity can be used to understand the signaling at the cellular-level. Furthermore, this assay endpoint can be referred to as a primary readout, because this assay has produced multiple assay endpoints where this one serves a signaling function. To generalize the intended target to other relatable targets, this assay endpoint is annotated to the cell morphology intended target family, where the subfamily is cell conformation.
Cells were treated with dimethyl sulfoxide (DMSO) as a solvent control at a final concentration of 0.5% v/v or with compounds in DMSO with a resulting final DMSO concentration of 0.5% v/v. Compound treatment was done at concentrations of 0.39, 0.78, 1.56, 3.12, 6.24, 12.5, 25, 50, 100, and 200 uM in duplicate on each plate. Cells were treated with compounds for 1, 24, or 72 hr. Carbonyl […] m-chloro-phenylhydrazone (CCCP) and taxol were used as positive controls for mitochondrial function and cytoskeletal stability, respectively; DMSO served as the negative control for this experiment. Cells were fixed by the direct addition of 50 uL formaldehyde in Hank's Balanced Salt Solution (HBSS) to a final concentration of 3.7%. After incubation in the fixation medium for 30 min at room temperature (293-298 K), cells were rinsed twice with HBSS and treated with cell permeabilization buffer (16 uL of 0.5% Triton X-100) for 10 min at room temperature (293-298 K) before labeling. For mitochondrial membrane potential and mitochondrial measurements, pre-fixed cells were incubated with 50 uL of MitoTracker Red CMXRos (Invitrogen) at a concentration of 250 nM for 30 min before fixation. In the remaining cases, post-fixed cells were labeled by incubation with a multiplexed mixture of primary antibodies in HBSS for 60 min at room temperature (293-298 K) to detect immunoreactivity of c-Jun (1:500), phospho-histone H3 (1:100), phospho-histone H2A.x (1:200), p53 (1:400), alpha-tubulin (1:200) and Hoechst 33342 (2 ug/mL). Cells were labeled for multiplexed imaging on two separate plates: a) Hoechst 33342, MitoTracker Red, phospho-histone H3, and alpha-tubulin, and b) Hoechst 33342, phospho-histone H2A.x, and c-Jun. A final rinse with HBSS (50 uL) was performed before analysis. The primary and secondary antibodies for the proteins were phospho-histone H3 (rabbit anti-phospho-histone H3 and FITC-donkey anti-rabbit IgG), phospho-histone H2A.x (mouse anti-phospho-histone H2A.x and FITC-donkey anti-mouse IgG), c-Jun (rabbit anti-phospho-c-Jun and Cy3-donkey anti-rabbit IgG), p53 (sheep anti-p53 and Cy5-donkey anti-sheep IgG), alpha-tubulin (mouse anti-alpha-tubulin and Cy5-donkey anti-mouse IgG). These antibodies are available as the CellCiphr HepG2 assay kit (Millipore).Digital images of each well were captured using a Cellomics ArrayScan VTI (Thermo Scientific Cellomics) (0.8 NA objective, 0.63x optical coupler, and XF-93 filter set) at 20x magnification. The images were acquired using the autofocus feature of the ArrayScan instrument, which entails the following steps. First, the camera focuses on channel 1 (Hoechst 33342), where nuclei are identified. Second, a Z offset of 1 um is used for capturing mitochondria (MitoTracker Red). […]
In the case of `C[C@](N)(Cc1ccc(O)c(O)c1)C(=O)O`, the molecule was called inactive.
Same read-out and setting: under `COc1ccc2sc(C(=O)Nc3nnn[nH]3)c(OC(C)C)c2c1` stands “inactive”.
Same read-out and setting: under `CNCc1ccc(NC(=O)c2c[nH]c3c2C(=O)CCC3)cc1` stands “inactive”; under `CCCCCCc1ccc(O)cc1O`, “inactive”; under `CC(C)CCO`, “inactive”.
On the same count and under the same terms, under `CC(C)=CCC/C(C)=C/CO` stands “inactive”; under `CC(O)CN(CCN(CC(C)O)CC(C)O)CC(C)O` (stereo not given), “inactive”.
Turning to `CCCCCCCCCCCCc1ccccc1`, the molecule was classed as inactive.
Regarding `O=C(NS(=O)(=O)/C=C/c1ccccc1)c1ccc(F)cc1Cl`, the call was inactive.
Same read-out and setting: under `CC1=CC(=O)CC(C)(C)C1` stands “inactive”; under `CCOCCO`, “inactive”.
For `CCOC(=O)COc1ccc2c(c1)CC(NCC(O)c1cccc(Cl)c1)CC2` (stereo not given), the molecule was called inactive.
Still for that read-out and setting: under `CC1(C)C(=O)N(Br)C(=O)N1Br` stands “inactive”; under `COc1ccc(-n2nc(C(F)F)cc2-c2ccc(S(C)=O)cc2)cc1` (stereo not given), “inactive”.
For `CC(C)c1cccc(C(C)C)c1N1C(=O)c2ccc(O)cc2C1=O`, the AC50 is 14.8 µM (active).
As for `Nc1nc2ncc(CNc3ccc(C(=O)N[C@@H](CCC(=O)O)C(=O)O)cc3)nc2c(=O)[nH]1`, the outcome was inactive.
Still for that read-out and setting: under `CC[C@H]1CC[C@H](NCc2cc3c(cc2OC)[C@H]2C[C@H]2C(=O)N3C)[C@H](c2ccccc2)N1` stands “inactive”.
Same read-out and setting: under `CCCCCCCCO` stands “inactive”; under `O=C(CCCCCCCCc1cccnc1)N1CCC(C=C(c2ccccc2)c2ccccc2)CC1`, “inactive”.
Same read-out and setting: under `CC(C)CC(C)(O)C#CC(C)(O)CC(C)C` (stereo not given) stands “inactive”.
With `CN(C)c1ccc(Cc2ccc(N(C)C)cc2)cc1`, the AC50 was 37.4 µM (active).
Take `CC(C)CCCCCCOC(=O)c1ccc(C(=O)OCCCCCCC(C)C)c(C(=O)OCCCCCCC(C)C)c1`: the call was inactive.
Consider `COCCOc1cc2cc(C(=O)NC3CCN(C(C)C)CC3)n(CC(=O)Nc3ccc(Cl)cn3)c2cn1`, for which the half-maximal activity concentration (AC50) is 83.7 µM (active).
Regarding `CC[C@H](C)C(=O)O[C@H]1C[C@@H](C)C=C2C=C[C@H](C)[C@H](CC[C@@H]3C[C@@H](O)CC(=O)O3)[C@H]21`, the molecule was classed as inactive.
Still for that read-out and setting: under `CCCCC(CC)COC(=O)c1ccc(C(=O)OCC(CC)CCCC)cc1` (stereo not given) stands “inactive”; under `CC[C@H]1OC(=O)[C@H](C)[C@@H](O[C@H]2C[C@@](C)(OC)[C@@H](O)[C@H](C)O2)[C@H](C)[C@@H](O[C@@H]2O[C@H](C)C[C@H](N(C)C)[C@H]2O)[C@](C)(O)C[C@@H](C)C(=O)[C@H](C)[C@@H](O)[C@]1(C)O`, “inactive”.
With `CCCCC(CC)COC(=O)CCCCCCCCC(=O)OCC(CC)CCCC` (stereo not given), the concentration at half-maximal activity (AC50) is 87.6 µM (active).
In the case of `O=C1CCC(N2C(=O)c3ccccc3C2=O)C(=O)N1` (stereo not given), the molecule was classed as inactive.
As to `COC(=O)c1ccccc1O`, the call was inactive.
Take `CC/C(=C\C(=N/O)C(N)=O)C(C)[N+](=O)[O-]` (stereo not given): the outcome was inactive.
In the case of `Cn1cnc([N+](=O)[O-])c1Sc1ncnc2nc[nH]c12`, the call was inactive.
Consider `O=C(OC[C@H]1O[C@@H](OC(=O)c2cc(O)c(O)c(OC(=O)c3cc(O)c(O)c(O)c3)c2)[C@H](OC(=O)c2cc(O)c(O)c(OC(=O)c3cc(O)c(O)c(O)c3)c2)[C@@H](OC(=O)c2cc(O)c(O)c(OC(=O)c3cc(O)c(O)c(O)c3)c2)[C@@H]1OC(=O)c1cc(O)c(O)c(OC(=O)c2cc(O)c(O)c(O)c2)c1)c1cc(O)c(O)c(OC(=O)c2cc(O)c(O)c(O)c2)c1`, for which the call was inactive.
The same measure, in the same setting: under `Nc1cccc(N)c1` stands “inactive”; under `O=C(O)CCN(C1(C(=O)NO)CCCC1)S(=O)(=O)c1ccc(Oc2ccc(F)cc2)cc1`, “inactive”; under `Cn1c(=O)cc(Oc2ccc(F)cc2F)c2cnc(NCC(C)(C)O)nc21`, “inactive”.
For `COc1cccc(-c2ccc(/C=C\CN3CCCCCC3)cc2Cl)c1`, the call was inactive.
Consider `C1=CCCC=CCCC=CCC1`, for which the call was inactive.
The same measure, in the same setting: under `O=c1[nH]c2ccc(S(=O)CCN3CCC(Cc4ccc(F)cc4)CC3)cc2o1` (stereo not given) stands “inactive”.
On the same count and under the same terms, under `COc1ccc(/C=C/S(=O)(=O)NC(=O)c2ccc(C)cc2Cl)cc1` stands “inactive”; under `Cc1ccc(N)cc1O`, “inactive”.

Source of the values: PubChem BioAssay (EPA / NIEHS).
